Assay results taken from ChEMBL document CHEMBL1156829.
The full ranking holds about 5,400 compounds; the median of “IFI” is about 2, and the highest 2% start at about 22. This excerpt belongs to a sample that is enriched for the highest values.

Experiment: NOVARTIS: Inhibition Frequency Index (IFI) - the number of HTS assays where a compound showed > 50% inhibition/induction, expressed as a percentage of the number of assays in which the compound was tested.
Assay type: functional
For `CC=C[C@H]1O[C@@](O)([C@@H](C)C(O)C(C)[C@H]2OC(=O)C(OC)=CC(C)=C[C@@H](C)[C@@H](O)[C@@H](C)[C@@H](O)C(C)CC(C)=CC=C[C@@H]2OC)C[C@@H](O[C@H]2C[C@@H](O)[C@H](OC(N)=O)[C@@H](C)O2)[C@@H]1C` (some centres not stated), the IFI was 15.5%.
Compound `CC[C@@H]1CN2CC[C@H]1C[C@H]2[C@H](O)c1ccnc2ccc(OC)cc12` has an IFI of 1.32%.
`Cc1nc2ccccc2c(=O)n1-c1ccc([N+](=O)[O-])cc1` showed an IFI of 0%.
In the case of `O[C@@]1(c2cc3ccccc3s2)CN2CCC1CC2`, the IFI is reported as 1.63%.
In the case of `COc1cc2c3cc1Oc1c(OC)c(OC)cc4c1C(Cc1ccc(O)c(c1)Oc1ccc(cc1)CC3N(C)CC2)N(C)CC4` (configuration not stated), the IFI is reported as 7.14%.
In the case of `C=CC1(O)CN2CCC1CC2[C@@H](O)c1ccnc2ccc(OC)cc12` (some centres not stated), the IFI is reported as 3.57%.
`CCn1nc(/C=C/c2ccccc2)nc2c(=O)n(C)c(=O)nc1-2` showed an IFI of 16.7%.
For `CC(=O)OC1(C)CC(C)C(=O)C(C(O)CC2CC(=O)NC(=O)C2)C1` (configuration not stated), the IFI was 22.6%.
`OC1(c2ccc(Br)cc2)CCN(C2CCN(CCc3ccccc3)CC2)CC1` gave an IFI of 4.1%.
With `OC1(c2ccc(Cl)c(C(F)(F)F)c2)CCN(CCOC2c3ccccc3CSc3ccc(Cl)cc32)CC1` (configuration not stated) the IFI was 2.38%.
In the case of `CCCC[C@@H](C)C(O)[C@H]1C(=O)N[C@@H](CC)C(=O)N(C)CC(=O)N(C)[C@@H](CC(C)C)C(=O)N[C@@H](C(C)C)C(=O)N(C)[C@@H](CC(C)C)C(=O)N[C@@H](C)C(=O)N[C@@H](C)C(=O)N(C)[C@@H](CC(C)C)C(=O)N(C)[C@@H](CC(C)C)C(=O)N(C)[C@@H](C(C)C)C(=O)N1C` (some centres not stated), the IFI is reported as 3.45%.
Compound `CC[C@H]1CN2CCc3cc(OC)c(OC)cc3[C@@H]2C[C@@H]1C[C@@H]1NCCc2cc(OC)c(OC)cc21` has an IFI of 37%.
For `COc1ccccc1N1CCN(Cc2cc(C)c(C)cc2O)CC1`, the IFI was 2.94%.
`Cc1ccc(CN2C3CCCC2CC(NC(=O)Nc2cccc(F)c2)C3)cc1` (configuration not stated) showed an IFI of 1.32%.
In the case of `CN1CCc2cc3c(c4c2C1Cc1ccccc1-4)OCO3` (configuration not stated), the IFI is reported as 6.17%.
`COc1ccc2c(c1)CC1c3c(cc4c(c3-2)OCO4)CCN1C` (configuration not stated) gave an IFI of 25%.
With `CO[C@H]1[C@H](C)[C@@H]([C@H]2CC[C@H]([C@@H]3CC[C@H]([C@@]4(C)O[C@]5(O[C@H](C[C@@H]6O[C@](O)([C@@H](C)C(=O)O)[C@@H](C)[C@H](O[C@H]7CC[C@H](OC)[C@@H](C)O7)[C@@]6(C)OC)C[C@@H](OC)[C@H]5C)[C@H](C)[C@H]4OC)O3)O2)O[C@](C)(O)[C@@H]1C` the IFI was 15.5%.
Compound `CCC1CC2CCC(O2)C(C)C(=O)OC(C)CC2CCC(O2)C(C)C(=O)OC(CC)CC2CCC(O2)C(C)C(=O)OC(C)CC2CCC(O2)C(C)C(=O)O1` (configuration not stated) has an IFI of 24.1%.
With `COc1ccc(C(Cc2ccccc2)NC2CN3CCC2CC3)cc1` (configuration not stated) the IFI was 0%.
Compound `COc1cc2c(cc1O)CC[n+]1cc3c(OC)c(OC)ccc3cc1-2` has an IFI of 0%.
With `O=C(NNC(=O)c1csnn1)c1ccc(C(F)(F)F)cc1` the IFI was 3%.
In the case of `COc1ccc(Cn2cccc(C(=O)Nc3ccc(OC)cc3)c2=O)cc1`, the IFI is reported as 5.26%.
With `Nc1ccc(C(=O)NN=Cc2cccc([N+](=O)[O-])c2)cc1` the IFI was 0%.
Work on `COc1cc2c(O[C@@H]3O[C@H](CO)[C@@H](O)[C@H](O)[C@H]3O)c3c(c(-c4ccc5c(c4)OCO5)c2cc1OC)C(=O)OC3` yielded an IFI of 12.4%.
`C=C[C@H]1CN2CC[C@H]1C[C@H]2[C@H](OC(=O)CC)c1ccnc2ccccc12` gave an IFI of 1.87%.
With `CC(=O)N(C1=C(N(C)C)C(=O)c2ccccc2C1=O)c1cccc(F)c1` the IFI was 15.4%.
Work on `CC=C[C@H]1O[C@@](O)([C@@H](C)C(O)C(C)[C@H]2OC(=O)C(OC)=CC(C)=C[C@@H](C)[C@H](O)C(CC)[C@@H](O)[C@H](C)CC(C)=CC=C[C@@H]2OC)C[C@@H](O[C@H]2C[C@@H](O)[C@H](OC(N)=O)[C@@H](C)O2)[C@@H]1C` (some centres not stated) yielded an IFI of 17.5%.
In the case of `CNC1CC2OC(C)(C1OC)n1c3ccccc3c3c4c(c5c6ccccc6n2c5c31)C(=O)NC4O` (configuration not stated), the IFI is reported as 28.6%.
Work on `NC(=O)Oc1ccc(Cc2ccccc2)cc1` yielded an IFI of 0%.
In the case of `C=CC(C)(CCC=C(C)C)c1ccc2c3c(c[nH]c13)CC(CO)NC(=O)C(C(C)C)N2C` (configuration not stated), the IFI is reported as 11.3%.
In the case of `COc1cc2c3c(c4cc(OC)c(OC)cc4c2cc1OC)CN1CCC[C@@H]1C3`, the IFI is reported as 5.26%.
For `C=CC1CN2CCC1CC2[C@@H](OC(=O)c1ccc(C(C)(C)C)cc1)c1ccnc2ccc(OC)cc12` (some centres not stated), the IFI was 0%.
With `CCC(=O)OC(C(C)C(=O)O)C(C)C1OC2(CCC(C)(C3CCC(C)(C4OC(C5OC(O)(CO)C(C)CC5C)CC4C)O3)O2)CC(O)C1C` (configuration not stated) the IFI was 8.62%.
In the case of `C[C@@H]1C[C@@H]([C@H](O)CC2CC(=O)NC(=O)C2)C(=O)[C@@H](C)C1`, the IFI is reported as 19.7%.
With `CC1CC(C)CC(C)C(O)C(C#N)=CC=CCC(C2CCCC2C(=O)O)OC(=O)CC(O)C(C)C1` (configuration not stated) the IFI was 25.8%.
`CC(=O)N(C1=C(N(C)C)C(=O)c2ccccc2C1=O)c1cccc(Cl)c1` gave an IFI of 7.14%.
In the case of `C=C1[C@@H](C)[C@H]2[C@H](Cc3ccccc3)NC(=O)[C@]23C(OC(C)=O)C=C[C@@](C)(O)C(=O)[C@@H](C)CC=C[C@H]3[C@@H]1O` (some centres not stated), the IFI is reported as 6.9%.
Compound `CCCCCc1cc(O)c2c3c(c(=O)oc2c1)CN(C)CC3` has an IFI of 2.29%.
With `CCN1CCC(N2CCC(n3c(Cc4ccccc4OC)nc4cc(F)ccc43)CC2)CC1` the IFI was 1.7%.
In the case of `CCN(CC)S(=O)(=O)c1ccc(C(=O)c2c(C)c(C(=O)C(F)(F)F)c3ccccn23)cc1`, the IFI is reported as 3.12%.
With `c1ccc(-c2nn(-c3ccccc3)[n+](-c3ccccc3)n2)cc1` the IFI was 11.2%.
With `Cc1c2ccccc2c(C)c2ccccc12` the IFI was 3.76%.
For `CCOc1ccc2nccc([C@@H](O)[C@@H]3C[C@@H]4CCN3C[C@@H]4CC)c2c1`, the IFI was 3.82%.
Compound `CC1=CC(=O)OC[C@]23C[C@H](O)C(C)=C[C@H]2O[C@@H]2C[C@@H](OC(=O)C=CC=CC(=O)OCC1)[C@@]3(C)[C@]21CO1` has an IFI of 22.6%.
With `CNCC(O)c1ccc(Cl)c(Cl)c1` (configuration not stated) the IFI was 0%.
Compound `COC1=CC(C)=C[C@@H](C)[C@@H](O)[C@H](C)CC(C)=CC=C[C@H](OC)[C@@H](C(C)C(O)[C@H](C)[C@@]2(O)C[C@@H](O)[C@H](C)[C@@H](C(C)C)O2)OC1=O` (some centres not stated) has an IFI of 19.6%.
In the case of `C=CC12CCN(CC1)C(C(O)c1ccnc3ccc(OC)cc13)C2` (configuration not stated), the IFI is reported as 0%.
`C/C(=C\c1csc(C)n1)[C@@H]1C[C@@H]2O[C@@H]2CCC[C@H](C)C(O)[C@@H](C)C(=O)C(C)(C)[C@@H](O)CC(=O)O1` (some centres not stated) showed an IFI of 6.9%.
For `Clc1cccc(CNC2CCN(CCc3ccccc3)CC2)c1`, the IFI was 0.781%.
For `CC[C@@]1(O)C[C@H](O[C@@H]2CC(N(C)C)[C@@H](O[C@@H]3C[C@@H](O)[C@@H](O[C@@H]4CCC(=O)[C@@H](C)O4)C(C)O3)[C@@H](C)O2)c2c(cc3c(c2O)C(=O)c2c(O)ccc(O)c2C3=O)[C@H]1C(=O)OC` (some centres not stated), the IFI was 21.4%.
`CC[C@H]1CN2CCc3cc(OC)c(OC)cc3[C@@H]2C[C@@H]1C[C@H]1NCCc2cc(O)c(OC)cc21` showed an IFI of 32.3%.
`C=CC1CN2CCC1CC2C(OC(=O)c1ccco1)c1ccnc2ccccc12` (configuration not stated) showed an IFI of 0%.
`CCN1C(=O)N(CC(N)=O)C(=O)C12CCN(Cc1ccc(N(C)c3ccccc3)cc1)CC2` gave an IFI of 3.85%.
With `Cc1cc(N(C)C)cc(C)[n+]1OC(=O)N(c1ccccc1)c1ccccc1` the IFI was 16.7%.
In the case of `COc1ccc(C=NNc2ccnc3cc(Cl)ccc23)cc1`, the IFI is reported as 4.8%.
Work on `CC1OC(=O)C(C(C)C)NC(=O)C(C(C)C)OC(=O)C(C(C)C)NC(=O)C(C)OC(=O)C(C(C)C)NC(=O)C(C(C)C)OC(=O)C(C(C)C)NC(=O)C(C)OC(=O)C(C(C)C)NC(=O)C(C(C)C)OC(=O)C(C(C)C)NC1=O` (configuration not stated) yielded an IFI of 27.7%.
With `O=C1Cc2ccccc2C(=C2CCNCC2)c2ccsc21` the IFI was 0%.
Compound `CCCCCCCCCCCCn1ccc(=N)cc1` has an IFI of 15.4%.
Work on `CCC(C)N1CCN(Cc2cccc(OC)c2OC)CC1` (configuration not stated) yielded an IFI of 3.17%.
In the case of `CC[C@H]1CN2CC[C@@H]1C[C@@H]2[C@@H](O)c1ccnc2ccc(OC)cc12`, the IFI is reported as 2.16%.
For `COC(=O)[C@]1(C)CC[C@]2(C)CC[C@]3(C)C4=CC=C5C(=CC(=O)C(O)=C5C)[C@]4(C)CC[C@@]3(C)[C@@H]2C1`, the IFI was 21.4%.
`Cc1n(-c2ccccc2)c2c([n+]1C)C(=O)c1ccccc1C2=O` showed an IFI of 33.3%.
For `CC1=C[C@H]2O[C@@H]3C[C@H]4OC(=O)C=CC=C[C@H]([C@@H](C)O)OCC[C@@H](C)[C@H](O)C(=O)OC[C@@]2(CC1)[C@]4(C)[C@@]31CO1`, the IFI was 24.5%.
Compound `CC1CC2CCC(O2)C(C)C(=O)O[C@H](C)CC2CCC(O2)C(C)C(=O)OC(C)CC2CCC(O2)C(C)C(=O)O[C@H](C)CC2CCC(O2)C(C)C(=O)O1` (some centres not stated) has an IFI of 19.2%.
`CN1CCN(c2nc(Cl)nc3[nH]cnc23)CC1` showed an IFI of 0.699%.
In the case of `C[C@H]1C[C@H](C)C(=O)[C@@H]([C@@H](O)CC2CC(=O)NC(=O)C2)C1`, the IFI is reported as 23.9%.
Compound `CC1=CC[C@@H](/C(C)=C/c2csc(C)n2)OC(=O)C[C@H](O)C(C)(C)C(=O)[C@H](C)[C@@H](O)[C@@H](C)CCC1` has an IFI of 5.66%.
